Results on 28 compounds are retold here after the supplement of paper PMC6522484.

Assay [1] concerns DLD1. Kind of assay: cell viability (CellTiter-Glo) relative to plate median (fraction of plate median); higher = more viable cells. The settings on record: 5 µM; treatment time 24 h; reporter: 7TFP. In a few lines:
(§1)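 Cells were seeded in 384-well plates; these were colorectal cancer lines stably transduced with lentiviral 7TFP or TCF4/Wnt firefly luciferase reporters. After 24 h, library compounds went in at a final 5 µM, and exposure lasted 24 h. Parallel plates were then read for firefly luciferase or CellTiterGlo luminescence, each well normalised to its plate median, with two independent replicates averaged.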
In general terms: ATP-based viability assays read luminescence as a measure of living cells.

The subject of the next assay is HCT116. The assay is described as above. The settings on record: 5 µM; treatment time 24 h; reporter: TCF4/Wnt. The method in brief: as §1
Assay [2] deals with SW480. The assay is described as above. Particulars: 5 µM; treatment time 24 h; reporter: 7TFP. The method in brief: as §1
Assay [3] concerns DLD1. In words: TCF/Wnt firefly luciferase reporter signal relative to plate median (fraction of plate median); higher = higher Wnt reporter signal. Particulars: 5 µM; treatment time 24 h; reporter: 7TFP. The method in brief: as §1
A general note: A reporter such as luciferase makes a cellular process visible.

The subject of assay [4] is SW480. The description is as above. The settings on record: 5 µM; treatment time 24 h; reporter: 7TFP. In a few lines:
as §1

± gives the standard deviation of the averaged measurements.

In the case of `NCC(=O)CCC(=O)O`, the results for the cell viability in the assay on DLD1 [1], with HCT116 and with SW480 [2] were 1.01 ± 0.021, 1.06 ± 0.042 and 1.01 ± 0.021, respectively. Moreover, the “TCF/Wnt firefly luciferase reporter signal” value in the assay with DLD1 [3] came to 1.1 ± 0.071; in the assay on SW480 [4] it was 1.07 ± 0.021.
`Cc1cc(O)cc(=O)o1`: the cell viability in the assay with DLD1 [1] amounted to 1.05 ± 0.064; in the assay on HCT116, 1.07 ± 0.05; with SW480 [2] it was 1.04 ± 0.028. For the same compound, the “TCF/Wnt firefly luciferase reporter signal” value in the assay with DLD1 [3] was determined as 0.988 ± 0.1; in the assay on SW480 [4], 1.03 ± 0.21.
Consider `CCOC(=O)NNc1nncc2ccccc12`, for which the cell viability amounted to 0.981 ± 0.07 in the assay on DLD1 [1], 1.01 ± 0.014 with HCT116 and 0.981 ± 0.056 with SW480 [2]. Moreover, the entries for the “TCF/Wnt firefly luciferase reporter signal” value in the assay on DLD1 [3] and in the assay with SW480 [4] were 0.85 ± 0.045 and 0.784 ± 0.069, respectively.
The matching figures for `C[C@@H]1CC(=O)c2c(ccc3c2C(=O)c2cccc(O)c2C3=O)C1` [Ochromycinone (Isoform B, compound ID 7489)]: 1.1 ± 0.035, 1, 0.991 ± 0.028, 0.781 ± 0.1 and 0.867 ± 0.047.
Regarding `COc1ccc2c(c1)OCC(Cc1ccc(OC)c(OC)c1)C2=O` (stereo not given), the results for the cell viability in the assay on DLD1 [1], in the assay with HCT116 and in the assay with SW480 [2] were 0.995 ± 0.05, 1.1 ± 0.092 and 1.02 ± 0.044, respectively. Moreover, the “TCF/Wnt firefly luciferase reporter signal” value came out at 0.997 ± 0.15 in the assay on DLD1 [3] and 1.035 ± 0.0071 in the assay on SW480 [4].
Turning to `O=C(O[C@@H]1Cc2c(O)cc(O)cc2O[C@@H]1c1cc(O)c(O)c(O)c1)c1cc(O)c(O)c(O)c1`, the results for the cell viability in the assay with DLD1 [1], in the assay on HCT116 and in the assay with SW480 [2] were 1.03 ± 0.035, 1.01 ± 0.048 and 1.08 ± 0.014, respectively. Also, the “TCF/Wnt firefly luciferase reporter signal” value in the assay with DLD1 [3] stood at 0.974 ± 0.037; in the assay on SW480 [4], 0.916 ± 0.014.
With `NCC[C@H](O)C(=O)N[C@@H]1C[C@H](N)[C@@H](O[C@H]2O[C@H](CN)[C@@H](O)[C@H](O)[C@H]2O)[C@H](O)[C@H]1O[C@H]1O[C@H](CO)[C@@H](O)[C@H](N)[C@H]1O`, the cell viability in the assay on DLD1 [1] amounted to 1.01 ± 0.014; in the assay on HCT116 it was 1 ± 0.037; in the assay on SW480 [2], 0.995 ± 0.036. The “TCF/Wnt firefly luciferase reporter signal” value in the assay with DLD1 [3] came out at 0.821 ± 0.11; in the assay with SW480 [4], 0.905 ± 0.12.
The like results for `CC(=O)O[C@@H]1CC2C(C)(C)[C@H](O)C[C@H](O)[C@@]2(C)C2CC[C@]3(C)C(=CC(=O)O[C@@H]3c3ccoc3)[C@]21C` (stereo not given in full) were, in that order, 0.961 ± 0.098, 0.982 ± 0.097, 0.982 ± 0.011, 1.07 ± 0.099 and 0.948 ± 0.088.
The matching figures for `C[C@]12CC[C@@H]3c4ccc(O)cc4CC[C@H]3[C@@H]1C[C@@H](O)[C@@H]2O`: 1.03 ± 0.035, 1.05 ± 0.057, 1 ± 0.035, 1.07 ± 0.085 and 1.16 ± 0.071.
The like results for `O=C(O)CCC(=O)Nc1ccc(S(=O)(=O)Nc2nccs2)cc1` were, in that order, 0.9765 ± 0.0064, 1.02 ± 0.028, 1.04 ± 0.035, 0.935 ± 0.12 and 1.03 ± 0.028.
For the compound `O=C(O)CN(CC(=O)O)Cc1cc2c(cc1O)Oc1cc(O)c(CN(CC(=O)O)CC(=O)O)cc1C21OC(=O)c2ccccc21`, the cell viability was found to be 0.965 ± 0.03 in the assay on DLD1 [1], 0.914 ± 0.089 with HCT116 and 0.96 ± 0.053 in the assay with SW480 [2]. Further, the “TCF/Wnt firefly luciferase reporter signal” value stood at 0.909 ± 0.13 with DLD1 [3] and 0.895 ± 0.12 in the assay on SW480 [4].
The matching figures for `CN(C)CCCN1c2ccccc2Sc2ccc(C(F)(F)F)cc21`: 1.07 ± 0.17, 0.993 ± 0.081, 1.04 ± 0.028, 0.957 ± 0.034 and 0.959 ± 0.17.
Consider `CC(NCCC(c1ccccc1)c1ccccc1)c1ccccc1` (stereo not given), for which the cell viability in the assay on DLD1 [1] is 0.982 ± 0.04; in the assay with HCT116, 1.02 ± 0.021; in the assay with SW480 [2], 1 ± 0.051. For the same compound, the “TCF/Wnt firefly luciferase reporter signal” value is 0.9435 ± 0.0035 with DLD1 [3] and 0.92 ± 0.015 in the assay on SW480 [4].
As for `COC(=O)C1=CO[C@@H](O[C@@H]2O[C@H](CO)[C@@H](O)[C@H](O)[C@H]2O)[C@H]2[C@@H]1C(=O)C[C@@H]2C`, the cell viability turned out to be 1.03 ± 0.067 with DLD1 [1], 0.992 ± 0.083 in the assay with HCT116 and 0.982 ± 0.026 in the assay on SW480 [2]. In addition, the “TCF/Wnt firefly luciferase reporter signal” value in the assay with DLD1 [3] came to 1.08 ± 0.064; in the assay on SW480 [4], 1.06 ± 0.021.
The matching figures for `O=C(/C=C/C=C/c1ccc2c(c1)OCO2)N1CCCCC1`: 1 ± 0.038, 1.05 ± 0.12, 1.03, 1.16 ± 0.18 and 1.08 ± 0.19.
As to `CCC(=O)OC1[C@@H]2CC3=C4CC(=O)O[C@@H](c5ccoc5)[C@]4(C)CCC3[C@@](C)(C2=O)[C@@H](CC(=O)OC)C1(C)C` (stereo not given in full), the cell viability with DLD1 [1] is 0.932 ± 0.087; in the assay on HCT116, 1.03 ± 0.046; with SW480 [2] it was 1 ± 0.027. The “TCF/Wnt firefly luciferase reporter signal” value in the assay on DLD1 [3] was determined as 0.969 ± 0.012; in the assay with SW480 [4], 0.979 ± 0.19.
Consider `CO[C@@]1(NC(=O)Cc2cccs2)C(=O)N2C(C(=O)O)=C(COC(N)=O)CS[C@@H]21`, for which the cell viability in the assay on DLD1 [1] worked out at 1.06 ± 0.078; in the assay on HCT116 it was 1.08 ± 0.2; in the assay with SW480 [2], 0.968 ± 0.023. For the same compound, the “TCF/Wnt firefly luciferase reporter signal” value with DLD1 [3] was found to be 1.07 ± 0.11; in the assay with SW480 [4], 0.887 ± 0.021.
The matching figures for `COc1ccc([C@@H]2CC(=O)c3c(O)cc(O[C@@H]4O[C@H](CO[C@@H]5O[C@@H](C)[C@H](O)[C@@H](O)[C@H]5O)[C@@H](O)[C@H](O)[C@H]4O)cc3O2)cc1O`: 0.995 ± 0.0014, 0.973 ± 0.038, 1.02 ± 0.014, 1.04 ± 0.17 and 0.988 ± 0.031.
Turning to `O=C(O)CCC(=O)c1ccc(-c2ccccc2)cc1`, the cell viability was 1.04 ± 0.073 in the assay with DLD1 [1], 0.947 ± 0.12 with HCT116 and 0.962 ± 0.018 in the assay with SW480 [2]. The “TCF/Wnt firefly luciferase reporter signal” value in the assay on DLD1 [3] was determined as 1 ± 0.095; with SW480 [4] it was 1.04.
The matching figures for `NCC(O)CC(=O)O` (stereo not given): 1.035 ± 0.0071, 1.04 ± 0.09, 0.965 ± 0.028, 1.04 ± 0.035 and 1.07 ± 0.035.
The matching figures for `CCCC1O[C@@H]2C[C@H]3[C@@H]4CCC5=CC(=O)C=C[C@]5(C)[C@H]4[C@@H](O)C[C@]3(C)[C@]2(C(=O)CO)O1` (stereo not given in full): 1.03 ± 0.014, 0.938 ± 0.1, 0.912 ± 0.015, 1.09 ± 0.071 and 0.81 ± 0.04.
The like results for `C[C@@H]1CCCCCCCCC[C@H](OC(=O)CCC(=O)O)C(=O)/C=C/C(=O)O1` were, in that order, 1.03 ± 0.05, 1.09 ± 0.11, 1.02 ± 0.028, 1.17 ± 0.05 and 1.09 ± 0.014.
Turning to `Nc1ccc(S(=O)(=O)Nc2ccnn2-c2ccccc2)cc1`, the results for the cell viability in the assay on DLD1 [1], in the assay with HCT116 and with SW480 [2] were 1.03 ± 0.058, 1 ± 0.052 and 0.939 ± 0.013, respectively. In addition, the “TCF/Wnt firefly luciferase reporter signal” value stood at 1 ± 0.011 with DLD1 [3] and 1.06 ± 0.057 in the assay with SW480 [4].
For `CC1(C)S[C@@H]2[C@H](N3C(=O)[C@@H](c4ccccc4)NC3(C)C)C(=O)N2[C@H]1C(=O)O`, the results for the cell viability in the assay with DLD1 [1], in the assay on HCT116 and in the assay with SW480 [2] were 1.05 ± 0.079, 1.055 ± 0.0071 and 1.08 ± 0.071, respectively. Moreover, the “TCF/Wnt firefly luciferase reporter signal” value in the assay on DLD1 [3] is 1.15 ± 0.042; in the assay on SW480 [4], 1.09 ± 0.014.
The like results for `O=C1[C@@H]2CCCN2C(=O)[C@@H]2CCCN12` [Cyclo(Prolylprolyl)] were, in that order, 0.978 ± 0.0071, 1.03 ± 0.065, 0.9595 ± 0.0078, 0.811 ± 0.15 and 1.01 ± 0.05.
Take `CN(C)CCC=C1c2ccccc2C=Cc2ccccc21`: the values for the cell viability with DLD1 [1], in the assay on HCT116 and in the assay on SW480 [2] were 1.02 ± 0.034, 0.998 ± 0.046 and 1.035 ± 0.0071, respectively. In addition, the “TCF/Wnt firefly luciferase reporter signal” value in the assay on DLD1 [3] was found to be 0.991 ± 0.042; with SW480 [4] it was 0.969 ± 0.0085.
The like results for `Oc1ccc2c(c1)OC[C@]1(O)Cc3cc(O)c(O)cc3[C@H]21` were, in that order, 1.01 ± 0.044, 0.929 ± 0.085, 0.936 ± 0.0014, 1.15 ± 0.11 and 0.909 ± 0.024.
On to `CC(=O)O[C@H]1CC[C@@]2(C)[C@H](CC[C@@H]3[C@@H]2CC[C@]2(C)[C@@H]4[C@H](C[C@@H]32)O[C@]2(CC[C@@H](C)CO2)[C@H]4C)C1`, for which the cell viability in the assay with DLD1 [1] stood at 1.01 ± 0.028; in the assay on HCT116, 0.979 ± 0.1; with SW480 [2] it was 0.977 ± 0.0014. Also, the results for the “TCF/Wnt firefly luciferase reporter signal” value in the assay on DLD1 [3] and in the assay on SW480 [4] were 0.836 ± 0.043 and 0.941 ± 0.083, respectively.
